Experimental data: PMC5700166
Changes are numbered by the printed parent chain.

Legend:
Experiment in all cases: protein-binding microarray (PBM); PBM: ~300 nM protein, 6 mM HEPES pH 7.8, 80 mM KCl, 0.5 mM EDTA, 0.5 mM EGTA, 6% glycerol, 35 ng/ul poly-dIdC, 1% milk, 1 h, room temperature; Ap Aiptasia and Nv Nematostella (sea anemones) / Co Capsaspora / Aq Amphimedon (sponge) / Dm Drosophila / Hu human; RHD is the Rel homology domain; high values mean tight binding
Conditions in all cases: dsDNA, one strand shown
[1] = target: T1, GST-Ap-NF-kB RHD (Exaiptasia pallida (Aiptasia), UniProt A0A913YAJ5 2-422)
T1 sequence: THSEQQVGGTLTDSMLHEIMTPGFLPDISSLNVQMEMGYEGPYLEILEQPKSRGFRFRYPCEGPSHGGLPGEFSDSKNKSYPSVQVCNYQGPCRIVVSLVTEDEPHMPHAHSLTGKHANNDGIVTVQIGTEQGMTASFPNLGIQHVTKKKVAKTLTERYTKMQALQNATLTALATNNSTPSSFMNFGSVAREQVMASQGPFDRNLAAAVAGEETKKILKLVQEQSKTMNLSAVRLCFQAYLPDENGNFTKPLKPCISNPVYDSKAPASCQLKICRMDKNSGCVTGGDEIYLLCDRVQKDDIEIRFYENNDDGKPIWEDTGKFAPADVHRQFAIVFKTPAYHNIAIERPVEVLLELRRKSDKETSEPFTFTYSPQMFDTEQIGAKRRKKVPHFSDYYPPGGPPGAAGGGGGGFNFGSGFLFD

[2] = target: T2, GST-Nv-NF-kB (Cys allele) (Nematostella vectensis, UniProt E5G601 2-411)
T2 sequence: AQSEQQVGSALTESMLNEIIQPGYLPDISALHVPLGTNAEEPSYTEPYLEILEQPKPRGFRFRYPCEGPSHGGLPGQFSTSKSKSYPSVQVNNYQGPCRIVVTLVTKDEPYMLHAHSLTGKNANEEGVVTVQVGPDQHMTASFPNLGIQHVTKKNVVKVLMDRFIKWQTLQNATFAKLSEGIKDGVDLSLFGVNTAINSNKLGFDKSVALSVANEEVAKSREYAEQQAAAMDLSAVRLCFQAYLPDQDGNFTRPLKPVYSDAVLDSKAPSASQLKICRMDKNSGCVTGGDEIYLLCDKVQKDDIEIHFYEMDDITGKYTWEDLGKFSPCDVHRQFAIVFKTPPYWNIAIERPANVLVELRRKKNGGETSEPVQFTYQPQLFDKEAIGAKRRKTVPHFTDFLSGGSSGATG

[3] = target: T3, GST-Nv-NF-kB (Ser allele) (Nematostella vectensis, UniProt A7UNT2 2-411)
T3 sequence: T2 sequence with Q21R, C66S, S207N, E215Q, V217A, E225K, A268E, D399E

[4] = target: T4, GST-Co-NF-kB (Capsaspora owczarzaki, UniProt F1ARL5 200-546)
T4 sequence: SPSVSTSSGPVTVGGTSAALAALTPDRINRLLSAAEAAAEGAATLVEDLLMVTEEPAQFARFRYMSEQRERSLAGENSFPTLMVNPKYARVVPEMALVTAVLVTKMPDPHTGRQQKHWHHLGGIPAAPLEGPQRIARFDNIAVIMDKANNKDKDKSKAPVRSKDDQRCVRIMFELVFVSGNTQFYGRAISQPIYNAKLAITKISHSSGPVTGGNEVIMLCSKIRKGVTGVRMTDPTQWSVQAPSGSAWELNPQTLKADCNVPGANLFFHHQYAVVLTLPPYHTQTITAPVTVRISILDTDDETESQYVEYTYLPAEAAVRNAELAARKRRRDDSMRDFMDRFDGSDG

[5] = target: T5, GST-Dm-Relish (Drosophila melanogaster, UniProt Q94527 99-473)
T5 sequence: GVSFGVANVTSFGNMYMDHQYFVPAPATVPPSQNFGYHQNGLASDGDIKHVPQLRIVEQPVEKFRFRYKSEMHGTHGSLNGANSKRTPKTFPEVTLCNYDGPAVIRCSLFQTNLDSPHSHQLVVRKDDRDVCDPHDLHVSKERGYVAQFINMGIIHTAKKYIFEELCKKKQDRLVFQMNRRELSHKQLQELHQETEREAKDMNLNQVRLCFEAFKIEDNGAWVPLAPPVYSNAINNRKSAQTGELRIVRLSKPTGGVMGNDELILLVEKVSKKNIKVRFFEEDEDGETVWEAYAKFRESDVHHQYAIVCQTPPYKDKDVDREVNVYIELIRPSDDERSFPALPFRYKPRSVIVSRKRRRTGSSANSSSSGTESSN

[6] = target: T6, GST-Aq-NF-kB (Amphimedon queenslandica, UniProt A9Y5G7 2-389)
T6 sequence: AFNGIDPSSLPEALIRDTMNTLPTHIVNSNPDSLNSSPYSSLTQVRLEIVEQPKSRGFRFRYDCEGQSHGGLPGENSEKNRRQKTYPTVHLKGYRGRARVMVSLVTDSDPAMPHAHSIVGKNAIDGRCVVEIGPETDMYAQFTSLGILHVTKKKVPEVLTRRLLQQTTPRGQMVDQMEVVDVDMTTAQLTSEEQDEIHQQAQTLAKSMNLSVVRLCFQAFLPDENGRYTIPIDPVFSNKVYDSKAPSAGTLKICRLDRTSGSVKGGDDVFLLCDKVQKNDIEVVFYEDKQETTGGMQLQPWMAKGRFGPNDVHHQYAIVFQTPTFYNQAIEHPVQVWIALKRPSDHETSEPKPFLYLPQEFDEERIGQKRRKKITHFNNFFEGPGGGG

[7] = target: GST-Hu-p50 (Homo sapiens, UniProt P19838 7-356)
GST-Hu-p50, sequence (P19838 7-356): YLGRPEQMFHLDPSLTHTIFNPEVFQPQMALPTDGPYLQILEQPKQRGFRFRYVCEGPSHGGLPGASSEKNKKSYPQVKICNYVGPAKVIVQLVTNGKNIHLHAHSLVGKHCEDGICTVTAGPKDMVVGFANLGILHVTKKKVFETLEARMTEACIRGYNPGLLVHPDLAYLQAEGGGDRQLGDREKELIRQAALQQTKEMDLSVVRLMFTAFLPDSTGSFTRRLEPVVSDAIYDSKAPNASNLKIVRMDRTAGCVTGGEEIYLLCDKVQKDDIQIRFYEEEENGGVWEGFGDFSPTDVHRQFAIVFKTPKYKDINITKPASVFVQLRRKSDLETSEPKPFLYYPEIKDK

Sequence	binding signal [1] [z-score]	binding signal [2] [z-score]	binding signal [3] [z-score]	binding signal [4] [z-score]	binding signal [5] [z-score]	binding signal [6] [z-score]	binding signal [7] [z-score]
CCGATTAACATCAGGGTATACCCTGATGTTAATCGGGTCTTGATTCGCTTGACGCTGCTG	4.43	3.42	2.44	2.48	4.16	6.04	2.22
CCGATTAACATCAAGGGGAATTATGATGTTAATCGGGTCTTGATTCGCTTGACGCTGCTG	7.82	10.5	11.4	6.37	7.09	7.24	7.43
CCGATTAACATCAGGGGCTTTTATGATGTTAATCGGGTCTTGATTCGCTTGACGCTGCTG	6.92	9.51	7.11	1.53	7.16	7.6	6.51
CCGATTAACATCACGGGGGAATATGATGTTAATCGGGTCTTGATTCGCTTGACGCTGCTG	8.53	7.14	7.03	10.6	4.66	5.84	6.21
CCGATTAACATCAGGGGGGTAAATGATGTTAATCGGGTCTTGATTCGCTTGACGCTGCTG	4.89	4.22	4.83	7.69	4.17	4.53	4.35
CCGATTAACATCAAAAGAACCCCTGATGTTAATCGGGTCTTGATTCGCTTGACGCTGCTG	4.18	3.46	3.14	2.76	5.45	4.8	4.47
CCGATTAACATCAGGGGAGGGACTGATGTTAATCGGGTCTTGATTCGCTTGACGCTGCTG	4.36	4.69	4.55	2.92	3.83	5.21	3.82
CCGATTAACATCACAAGTTCCCCTGATGTTAATCGGGTCTTGATTCGCTTGACGCTGCTG	7.44	7.71	8.61	7.27	6.56	6.21	5.93
CCGATTAACATCAGGGGAAATAATGATGTTAATCGGGTCTTGATTCGCTTGACGCTGCTG	6.88	8.65	11.6	9	5.53	5.68	6.58
CCGATTAACATCAAATAATCCCCTGATGTTAATCGGGTCTTGATTCGCTTGACGCTGCTG	8.76	10	10.6	5.91	7.99	7.75	6.78
CCGATTAACATCAAATTTCCCTATGATGTTAATCGGGTCTTGATTCGCTTGACGCTGCTG	4.13	6.5	6.37	3.02	2.55	6.3	5.04
CCGATTAACATCACTATTCCCCCTGATGTTAATCGGGTCTTGATTCGCTTGACGCTGCTG	5.37	6.24	7.08	7.68	3.2	4.96	5.82
CCGATTAACATCACGGAATCCCCTGATGTTAATCGGGTCTTGATTCGCTTGACGCTGCTG	8.93	8.59	9.68	3.45	9.36	6.48	6.67
CCGATTAACATCAGGGAATTCTATGATGTTAATCGGGTCTTGATTCGCTTGACGCTGCTG	5.04	6.52	6.75	3.81	3.59	5.61	4.8
CCGATTAACATCAGGGAACCACCTGATGTTAATCGGGTCTTGATTCGCTTGACGCTGCTG	6.9	5.68	4.58	1.22	9.5	6.96	5.71
CCGATTAACATCAATACTCCCCCTGATGTTAATCGGGTCTTGATTCGCTTGACGCTGCTG	6.61	5.41	6.73	8.03	3.95	4.97	6.4
CCGATTAACATCAATTTTCCCCGTGATGTTAATCGGGTCTTGATTCGCTTGACGCTGCTG	6.99	8.12	10.2	11	4.87	6.2	5.95
CCGATTAACATCAGGGAAATACCTGATGTTAATCGGGTCTTGATTCGCTTGACGCTGCTG	6	8.81	6.78	3.06	8.42	9.82	5.57
CCGATTAACATCAGGGGATTGCATGATGTTAATCGGGTCTTGATTCGCTTGACGCTGCTG	5.77	5.89	6.93	2.38	4.62	4.23	5.31

Sequence	binding signal [1] [z-score]	binding signal [2] [z-score]	binding signal [3] [z-score]	binding signal [4] [z-score]	binding signal [5] [z-score]	binding signal [6] [z-score]	binding signal [7] [z-score]
CCGATTAACATCAACATTTCCCCTGATGTTAATCGGGTCTTGATTCGCTTGACGCTGCTG	6.31	8.45	11.6	8.45	3.46	5.86	6.35
CCGATTAACATCAAAAGTTCCCCTGATGTTAATCGGGTCTTGATTCGCTTGACGCTGCTG	8.35	9.74	10.9	9.64	9.48	7.95	6.5
CCGATTAACATCAGAGATTTCCCTGATGTTAATCGGGTCTTGATTCGCTTGACGCTGCTG	3.94	5.69	6.13	3.92	2.1	5.48	4.51
CCGATTAACATCAATTTCCCCCGTGATGTTAATCGGGTCTTGATTCGCTTGACGCTGCTG	7.85	6.59	8.85	12.3	5.65	6.15	6.52
CCGATTAACATCACGGGGGTTCCTGATGTTAATCGGGTCTTGATTCGCTTGACGCTGCTG	9.11	5.77	4.99	2.92	9.73	6.72	5.25
CCGATTAACATCAGGGGGACCCCTGATGTTAATCGGGTCTTGATTCGCTTGACGCTGCTG	8.92	5.39	4.83	4.63	9.89	8.54	5.02
CCGATTAACATCAAAAATACCCTTGATGTTAATCGGGTCTTGATTCGCTTGACGCTGCTG	5.7	9.05	7.74	1.68	7.04	7.5	6.41
CCGATTAACATCAGGGGTAACCCTGATGTTAATCGGGTCTTGATTCGCTTGACGCTGCTG	4.06	2.99	2.19	4.77	4.12	5.1	3.1
CCGATTAACATCAGAGACCCCCCTGATGTTAATCGGGTCTTGATTCGCTTGACGCTGCTG	4.3	3.27	2.81	2.4	5.26	3.97	3.87
CCGATTAACATCAGGGGGTTTAATGATGTTAATCGGGTCTTGATTCGCTTGACGCTGCTG	6.88	5.26	6.77	2.64	7.87	5.24	6.62
CCGATTAACATCAGGGAGTCCCCTGATGTTAATCGGGTCTTGATTCGCTTGACGCTGCTG	10.9	8.88	7.04	4.05	10.7	9.35	6.52
CCGATTAACATCACACAACCCCCTGATGTTAATCGGGTCTTGATTCGCTTGACGCTGCTG	5.16	3.73	4.93	2.31	4.91	3.93	4.68
CCGATTAACATCAGGATCCCCCCTGATGTTAATCGGGTCTTGATTCGCTTGACGCTGCTG	8.27	6.24	6.33	5.45	8.78	6.39	6.19
CCGATTAACATCAGATACTCCCCTGATGTTAATCGGGTCTTGATTCGCTTGACGCTGCTG	5.47	4.28	4.21	4.31	1.86	4.46	3.57
CCGATTAACATCACTTATCCCCCTGATGTTAATCGGGTCTTGATTCGCTTGACGCTGCTG	4.81	3.72	4.72	6.68	2.71	3.72	4.19
CCGATTAACATCAGAAATCCCCCTGATGTTAATCGGGTCTTGATTCGCTTGACGCTGCTG	11.2	10.5	10.8	6.78	9.63	8.32	7.68
CCGATTAACATCACACATTCCCCTGATGTTAATCGGGTCTTGATTCGCTTGACGCTGCTG	6.52	7.88	8.75	5.83	2.91	5.41	5.28
CCGATTAACATCAGAGCTCCCCCTGATGTTAATCGGGTCTTGATTCGCTTGACGCTGCTG	5.05	4.31	4.32	5.45	1.98	3.98	4.94
CCGATTAACATCAGGGAATTACCTGATGTTAATCGGGTCTTGATTCGCTTGACGCTGCTG	8.44	9.55	9.14	5.01	8.83	9.49	5.8
